Data: PubChem BioAssay (NCI)
The panel holds about 83,000 compounds, 20% with a hit somewhere; the sample as a whole holds those more often.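 Step 1: grow cells in 96-well plates. Step 2: add test compound at a single concentration. Step 3: incubate 48 h. Step 4: record percent growth.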 Activity calls are given as the source filed them. The calls were made as follows: active = growth percent below 10; inactive = the rest.

Tested on: HL-60(TB) leukemia
Experiment: NCI-60 one-dose screen, 48 h (100 = growth as untreated, 0 = no growth, -100 = all killed)
Settings: 10 µM unless noted

**Q.** How did the growth turn out when `O=C(NO)c1ccc(Cn2c(=O)n(CCc3ccccc3)c(=O)c3ccccc32)cc1` was run?
**A.** The growth was 36.2% (inactive).

**Q.** Which growth does the source give for `CCCN(CCC)c1ccc(/C=C/c2ccc3cc(OCC)ccc3n2)cc1` here?
**A.** The growth was 54.3% (inactive).

**Q.** `CCN(CC)CCSCCN(CC)CC` was tested. Which growth did it give?
**A.** Its growth is 100% (inactive).

**Q.** For `Cn1nc(C(F)(F)F)cc1-c1cc(Cl)c(OCc2ccc(Cl)cc2)c(-c2ccc(Cl)c(C(F)(F)F)c2)c1O`, which growth is on record?
**A.** The growth was -24.3% (active).

**Q.** `C#Cc1cccc(Nc2nc3cc([N+](=O)[O-])ccc3nc2Nc2ccc(O)cc2)c1` was tested. Which growth did it give?
**A.** The growth was 4.42% (active).

**Q.** `CCC1C(=O)COC1=O` (stereo not given) was tested. Which growth did it give?
**A.** Its growth is 96.9% (inactive).

**Q.** `COc1ccc(OC)c(-c2cn3nc(-c4c[nH]c5ccc(Br)cc45)sc3n2)c1` was tested. Which growth did it give?
**A.** Its growth is 86.3% (inactive).

**Q.** With `COc1ccc(/C=C2\Oc3cc(OCCCN4CCCC4)ccc3C2=O)c(OC)c1` as the compound, how does the growth read?
**A.** Its growth is 96.2% (inactive).

**Q.** For `COc1cc(-c2nn(C(=O)NCCN3CCN(C)CC3)cc2-c2ccncc2)ccc1Cl`, which growth is on record?
**A.** The growth was 93.2% (inactive).

**Q.** Which growth does the source give for `COc1cc(C(=O)N(C(C)C)C2CCCCC2)cc(OC)c1OC` here?
**A.** Its growth is 96.7% (inactive).

**Q.** How did the growth turn out when `CC(=O)c1c(C)[nH]c(-c2nc3ccc(N4CCN(C)CC4)cc3[nH]2)c1-c1ccc(N(C)C)cc1` was run?
**A.** The growth was -17.3% (active).

**Q.** Which growth does the source give for `Cc1cc(NS(=O)(=O)c2ccccc2)c(OS(=O)(=O)c2ccccc2)cc1C` here?
**A.** The growth was 105% (inactive).

**Q.** Which growth does the source give for `Nc1ccc(C2=NN(c3ccccc3)C(c3ccc(Cl)cc3)C2)cc1` (stereo not given) here?
**A.** Its growth is 59.6% (inactive).

**Q.** With `COc1ccc(C(=O)COc2cccc(/C=C3\CSc4ccc(Cl)cc4C3=O)c2)cc1` as the compound, how does the growth read?
**A.** The growth was 81.8% (inactive).

**Q.** How did the growth turn out when `CC(CCC(=O)O)[C@H]1CCC2C3C(=O)C[C@@H]4CC(=O)CC[C@]4(C)C3CC(=O)[C@@]21C` (stereo not given in full) was run?
**A.** The growth was 106% (inactive).

**Q.** Which growth does the source give for `CC(=O)[C@@H]1CC[C@]2(C(=O)O)CC[C@]3(C)[C@H](CC[C@@H]4[C@@]5(C)Cc6c([nH]c7ccccc67)C(C)(C)[C@@H]5CC[C@]43C)[C@@H]12` here?
**A.** Its growth is 53.4% (inactive).

**Q.** For `N=S(=O)(NC(=O)c1ccc(Cl)cc1Cl)c1ccc(Br)s1` (stereo not given), which growth is on record?
**A.** The growth was 96.8% (inactive).

**Q.** Which growth does the source give for `O=Nc1ccc(NC(=O)Nc2ccc([N+](=O)[O-])cc2)cc1` here?
**A.** The growth was 89.8% (inactive).

**Q.** `O=S(=O)(O)C(Nc1ccccc1)c1ccccc1` (stereo not given) was tested. Which growth did it give?
**A.** The growth was 87.2% (inactive).

**Q.** Which growth does the source give for `COc1ccc(OC)c(/C=C/c2nc(SC)n(-c3ccc(Cl)cc3)n2)c1` here?
**A.** The growth was 65.7% (inactive).

**Q.** `N#C/C(=C\NC(=S)N=Nc1c(O)[nH]c2ccccc12)c1nc2ccccc2s1` was tested. Which growth did it give?
**A.** The growth was 103% (inactive).

**Q.** How did the growth turn out when `Cc1cccc(-n2c(C)nc3ccc(N4CCCNC4=O)cc3c2=O)c1` was run?
**A.** Its growth is 109% (inactive).

**Q.** With `OCC1OC(n2cnc3c(NCc4ccco4)ncnc32)C(O)C1O` (stereo not given) as the compound, how does the growth read?
**A.** The growth was -26.3% (active).

**Q.** `COc1ccc(NC(=O)C2CC3C=CC2C3)c([N+](=O)[O-])c1` (stereo not given) was tested. Which growth did it give?
**A.** The growth was 86.2% (inactive).

**Q.** Which growth does the source give for `CC(C)CCC[C@@H](C)[C@H]1CC[C@H]2[C@@H](Nc3ccc(O)cc3)CCC[C@]12C` here?
**A.** Its growth is 39.2% (inactive).
